Hit rate of the full screen: of about 4,400 compounds, about 390 (8.9%) showed an effect of 50% or more. Only a selection was taken, and strong results are over-represented in it overall.
Test system: Trypanosoma brucei
Test: DNDI: Inhibition of Human African Trypanosomiasis, SBRI 427, in vitro at 2 ug.mL-1
Assay type: functional

Question: For `O/N=C(\NCC1CCCO1)c1ccc(Oc2c(F)c(F)cc(F)c2F)nc1` (centres undefined), which “% inhibition” value is on record?
Answer: 25%

Question: `Cc1ccc(Oc2nc(C)ccc2/C(=N/O)NCc2c(F)cccc2F)c(C)c1` was tested. Which “% inhibition” value did it give?
Answer: -3%

Question: With `CC(C)c1cccc(Oc2ccc(/C(=N/O)NCc3ccncc3)cn2)c1` as the compound, how does the “% inhibition” value read?
Answer: 100%

Question: Which “% inhibition” value does the source give for `CSc1ccc(Oc2ncccc2/C(=N/O)NCc2ccccn2)cc1C` here?
Answer: 2%

Question: With `COc1ccc(-c2nc(CN3CCN(c4ccccc4OC)CC3)co2)cc1` as the compound, how does the “% inhibition” value read?
Answer: 13%

Question: With `COc1ccc(Oc2nc(C)ccc2/C(=N/O)NCc2ccc(C)o2)cc1` as the compound, how does the “% inhibition” value read?
Answer: 16%

Question: Which “% inhibition” value does the source give for `CCC(C)(C)N/C(=N\O)c1ccc(C)nc1Oc1ccc(F)c(Cl)c1` here?
Answer: -27%

Question: For `O/N=C(/c1ccnc(Oc2ccc(F)c(Cl)c2)c1)N1CC=CCC1`, which “% inhibition” value is on record?
Answer: 17%

Question: `Cc1ccc2cccc(Oc3cc(/C(=N/O)NCc4c(F)cccc4F)ccn3)c2n1` was tested. Which “% inhibition” value did it give?
Answer: 17%

Question: How did the “% inhibition” value turn out when `O/N=C(/c1ccnc(Oc2ccc(Cl)cc2)c1)N1CCN(c2ccccc2)CC1` was run?
Answer: 28%

Question: Which “% inhibition” value does the source give for `COc1ccc(CNCc2coc(-c3ccccc3C)n2)c(OC)c1` here?
Answer: 5%

Question: Which “% inhibition” value does the source give for `CC1(C)[C@H]2CC[C@@H](CNCc3coc(-c4cccc5ccccc45)n3)[C@@H]1C2` here?
Answer: 73%

Question: How did the “% inhibition” value turn out when `COc1ccc(-c2nc(Cn3nc(N)cc3C)co2)cc1` was run?
Answer: 25%

Question: For `CC(=O)c1ccc(N2CCN(Cc3coc(-c4ccc(F)cc4)n3)CC2)cc1`, which “% inhibition” value is on record?
Answer: -5%

Question: With `COCCN(/C(=N\O)c1ccc(Oc2ccc3oc4ccccc4c3c2)nc1)C(C)C` as the compound, how does the “% inhibition” value read?
Answer: 7%

Question: For `CN(Cc1coc(-c2ccco2)n1)C1CCCCC1`, which “% inhibition” value is on record?
Answer: 11%

Question: Which “% inhibition” value does the source give for `O/N=C(/c1cccnc1Oc1ccc(F)cc1Cl)N1CCCc2ccccc21` here?
Answer: 100%

Question: With `CC(C)c1nccn1Cc1coc(-c2ccc(OC(F)(F)F)cc2)n1` as the compound, how does the “% inhibition” value read?
Answer: 56%

Question: Which “% inhibition” value does the source give for `CN(Cc1coc(-c2ccc(Br)cc2)n1)CC1OCCO1` here?
Answer: 11%

Question: For `CN(C)CC(C)(C)CNCc1coc(-c2ccc(C(C)(C)C)cc2)n1`, which “% inhibition” value is on record?
Answer: 9%

Question: For `COCCN(/C(=N\O)c1ccc(C)nc1Oc1ccc(SC)c(C)c1)C(C)C`, which “% inhibition” value is on record?
Answer: 9%

Question: With `Cc1cc(C)cc(Oc2ccc(/C(=N/O)NCC3CC3)cn2)c1` as the compound, how does the “% inhibition” value read?
Answer: 99%

Question: For `CC(C)COc1ncccc1/C(=N/O)N1CCC(C)CC1`, which “% inhibition” value is on record?
Answer: -1%

Question: Which “% inhibition” value does the source give for `COc1ccc(Oc2ncccc2/C(=N/O)Nc2ccc(C(C)C)cc2)cc1` here?
Answer: -14%

Question: `CCOC(=O)C1CCCCN1Cc1coc(-c2ccccc2OCC)n1` (centres undefined) was tested. Which “% inhibition” value did it give?
Answer: 3%

Question: With `CCOc1ccccc1-c1nc(CNC2CCN(Cc3ccccc3)C2)co1` (centres undefined) as the compound, how does the “% inhibition” value read?
Answer: 6%

Question: How did the “% inhibition” value turn out when `COc1cccc(Oc2ccc(/C(=N/O)N3CCSC3)cn2)c1` was run?
Answer: 6%

Question: For `Brc1ccc(-c2nc(CNCCCn3ccnc3)co2)cc1`, which “% inhibition” value is on record?
Answer: 56%

Question: With `Cc1cccc(Oc2ccc(/C(=N/O)NCC3CCCCC3)cn2)c1` as the compound, how does the “% inhibition” value read?
Answer: 36%

Question: For `COc1cc(-c2nc(Cn3cnc(C)c3)co2)cc(OC)c1OC`, which “% inhibition” value is on record?
Answer: -15%

Question: Which “% inhibition” value does the source give for `COc1cc(-c2nc(CN3CCC4CCCCC4C3)co2)cc(OC)c1OC` (centres undefined) here?
Answer: -10%

Question: How did the “% inhibition” value turn out when `C[C@H]1C(NCc2coc(-c3cccc(F)c3)n2)C[C@@H]2C[C@H]1C2(C)C` (some centres undefined) was run?
Answer: 99%

Question: How did the “% inhibition” value turn out when `COc1cccc(Oc2ccc(/C(=N/O)NC3CCCCC3)cn2)c1` was run?
Answer: 98%

Question: How did the “% inhibition” value turn out when `C[C@@H]1C(NCc2coc(-c3cccc4ccccc34)n2)C[C@H]2C[C@@H]1C2(C)C` (some centres undefined) was run?
Answer: 95%

Question: With `CCOc1cccc(-c2nc(CNCCN3CCCC3)co2)c1` as the compound, how does the “% inhibition” value read?
Answer: -12%

Question: `CSc1ccc(Oc2nc(C)ccc2/C(=N/O)N2CCSC2)cc1` was tested. Which “% inhibition” value did it give?
Answer: 1%

Question: With `CC1CCC(N/C(=N\O)c2ccc(Oc3ccc4ccccc4c3)nc2)CC1` (centres undefined) as the compound, how does the “% inhibition” value read?
Answer: -9%

Question: `COc1ccc(Oc2ncccc2/C(=N/O)NCC(C)C)cc1` was tested. Which “% inhibition” value did it give?
Answer: -7%

Question: Which “% inhibition” value does the source give for `CCCc1nccn1Cc1coc(-c2ccc(Cl)cc2Cl)n1` here?
Answer: 50%

Question: `Cc1ccc(/C(=N/O)NCC(C)C)c(Oc2cccc(C(C)C)c2)n1` was tested. Which “% inhibition” value did it give?
Answer: 3%

Question: For `O/N=C(\NCC1CC1)c1ccc(Oc2cccc3c2CCCC3)nc1`, which “% inhibition” value is on record?
Answer: 77%

Question: For `COc1ccc(NCc2coc(-c3cccc(OC)c3)n2)cc1`, which “% inhibition” value is on record?
Answer: 8%

Question: For `CCN(Cc1coc(-c2ccccc2F)n1)c1ccc(C)cc1`, which “% inhibition” value is on record?
Answer: -32%

Question: With `CC(C)COc1ncccc1/C(=N/O)N1C(C)CCCC1C` (centres undefined) as the compound, how does the “% inhibition” value read?
Answer: 6%

Question: With `O/N=C(\NCc1ccccn1)c1cccnc1Oc1ccc(Cl)cc1` as the compound, how does the “% inhibition” value read?
Answer: 10%

Question: Which “% inhibition” value does the source give for `O/N=C(/c1cccnc1Oc1ccccc1F)N1CCOCC1` here?
Answer: 13%

Question: With `Cc1ccc(CN/C(=N\O)c2cccnc2Oc2cc(Cl)ccc2Cl)o1` as the compound, how does the “% inhibition” value read?
Answer: 100%

Question: `C=CCN1CCN(/C(=N\O)c2ccc(C)nc2Oc2ccc(C)cc2C)CC1` was tested. Which “% inhibition” value did it give?
Answer: 14%

Question: Which “% inhibition” value does the source give for `COc1ccc(Oc2nc(C)ccc2/C(=N/O)N(C)Cc2cccnc2)cc1` here?
Answer: -3%

Question: `COc1cc(C)ccc1Oc1nc(C)ccc1/C(=N/O)N1C(C)C=CC1C` (centres undefined) was tested. Which “% inhibition” value did it give?
Answer: -2%

Question: For `Brc1ccc(-c2nc(CNCCN3CCCCC3)co2)cc1`, which “% inhibition” value is on record?
Answer: 43%

Question: `CCC(C)(C)N/C(=N\O)c1ccc(C)nc1Oc1cc(Cl)ccc1Cl` was tested. Which “% inhibition” value did it give?
Answer: 63%

Question: For `C#CC(CC)(CC)NCc1coc(-c2ccc(OC)cc2)n1`, which “% inhibition” value is on record?
Answer: -8%

Question: Which “% inhibition” value does the source give for `CCc1ccc(Oc2ncccc2/C(=N/O)N2CC(C)CC(C)C2)cc1` (centres undefined) here?
Answer: 15%

Question: For `COc1ccccc1Oc1ncccc1/C(=N/O)Nc1ccccc1`, which “% inhibition” value is on record?
Answer: 62%

Question: How did the “% inhibition” value turn out when `O/N=C(/c1cccnc1Oc1ccccc1F)N1CCCCC1` was run?
Answer: 23%

Question: With `Cc1cc(C)cc(Oc2ccc(/C(=N/O)NC3CCC3)cn2)c1` as the compound, how does the “% inhibition” value read?
Answer: 99%

Question: How did the “% inhibition” value turn out when `CCCN(CC1CC1)/C(=N\O)c1cccnc1Oc1ccccc1SC` was run?
Answer: 30%

Question: With `NCCc1cn(Cc2coc(-c3cccc4ccccc34)n2)cn1` as the compound, how does the “% inhibition” value read?
Answer: 73%

Question: Which “% inhibition” value does the source give for `CCC(CC)CNCc1coc(-c2ccccc2Br)n1` here?
Answer: 1%

Question: `Cc1cn(Cc2coc(-c3cccc4ccccc34)n2)cn1` was tested. Which “% inhibition” value did it give?
Answer: 1%

Question: `CN(CCC#N)Cc1coc(-c2cccc3ccccc23)n1` was tested. Which “% inhibition” value did it give?
Answer: 7%

Question: With `COc1ccc(-c2nc(CNc3cc(C(C)(C)C)nn3C)co2)cc1` as the compound, how does the “% inhibition” value read?
Answer: 7%

Question: With `COc1ccc(OC)c(NCc2coc(-c3ccco3)n2)c1` as the compound, how does the “% inhibition” value read?
Answer: -5%

Question: Which “% inhibition” value does the source give for `COc1cccc(-c2nc(CNc3ccc(C(C)=O)cc3)co2)c1` here?
Answer: 18%

Question: Which “% inhibition” value does the source give for `COc1ccc(-c2nc(CN3CCCCC3C)co2)cc1` (centres undefined) here?
Answer: 12%

Question: Which “% inhibition” value does the source give for `Clc1ccccc1-c1nc(CN2CCN(C/C=C/c3ccccc3)CC2)co1` here?
Answer: -22%

Question: For `CSc1ccccc1Oc1ncccc1/C(=N/O)NCc1cccs1`, which “% inhibition” value is on record?
Answer: 28%

Question: For `O/N=C(\NCc1cc(F)ccc1F)c1cccnc1Oc1ccc(F)cc1`, which “% inhibition” value is on record?
Answer: -3%

From ChEMBL document CHEMBL1857833, “Screening and optimization of specific chemical series against human African Trypanosomiasis (HAT)”
